Bioassay records deposited in PubChem BioAssay by several laboratories.
WT yeast gro inh: growth inhibition of WT yeast, mitochondrial fusion screen; mitochondrial fusion phenotypic screen, WT strain; inhibition, % at 10 µM; 2.1% of 190,000 active; in the data active = inhibition above about 58%; tested in S. cerevisiae
L major viab: Leishmania major promastigote growth inhibition; Leishmania major promastigotes, resazurin fluorescence viability; inhibition, % at 10 µM; 9% of 200,000 active; AID 1063; in the data active = inhibition above about 50%;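 also: promastigotes grown with compound for 44 hours at 28 °C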
Ins promoter up: MIN6 insulin promoter up-regulation. MIN6 insulin promoter-GFP reporter, high-content imaging; stronger effect = higher value. z-score at 5 µM. 0.3% of 190,000 active;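 active = z-score above 3 at 5 µM with at least 500 cells counted in the well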
Insulin prom inh: TRM-6 insulin promoter activity inhibition; TRM-6 cells (human fetal islet line), insulin promoter-eGFP reporter, imaging; reporter expression induced with tamoxifen; inhibition, % at 2 µM; 0.9% of 130,000 active; AID 1273;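 active = inhibition above the mean plus 3 SD, with well images judged a real hit on visual review, cut at about 60% in these data, passing the limit was not always enough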
Autophagy HCS: alters autophagy in cells | calls only at 10 µM (by protocol) | 0.98% of 190,000 active | MEF GFP-LC3 puncta imaging; test concentration mostly 10 µM;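 active = percentage of spot-positive cells more than 3 SD above its plate mean, without a fluorescence outlier flag or 80% toxicity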
Large screens that a line does not name were inactive. An excerpt weighted towards active compounds, which were near 11% of everything screened.

CCOC(=O)C1=C(C)NC(=S)NC1c1ccc(-c2ccc(Cl)cc2)o1 (stereo not drawn)	WT yeast gro inh 66, L major viab 63
CCOC(=O)N/N=C(C)/C=C/c1ccccc1	none (no result: Insulin prom inh)
COc1ccc(-c2cc(=O)c3ccccc3o2)cc1	none (no result: WT yeast gro inh, L major viab, Insulin prom inh, Autophagy HCS)
Cc1nnc(SCC(=O)Nc2nc(-c3ccc(F)cc3)cs2)[nH]c1=O	none
CCn1nnnc1SCC(=O)N1CCCc2ccccc21	none
CCN(CCn1cccn1)C(=O)CC1C(=O)NCCN1Cc1ccc(OC)c(OC)c1 (stereo not drawn)	Autophagy HCS active
O=C1NN=C(CSc2n[nH]c(=S)s2)CS1	none (no result: Insulin prom inh)
O=c1[nH]c(CN2CCN(Cc3ccc4c(c3)OCO4)CC2)nc2ccccc12	L major viab 91.1
CCCCNS(=O)(=O)c1ccc2nc(SCC(=O)c3ccccc3OC)[nH]c2c1	L major viab 99
COc1ccc(CCNC(=O)COC(=O)C23CC4CC(CC(Br)(C4)C2)C3)cc1	L major viab 56.2
COc1cc(SC#N)ccc1N=Cc1c(C)[nH]n(-c2ccc(C)cc2C)c1=O	L major viab 56
Cc1cccc(-n2c(-c3csc4ccccc34)n[nH]c2=S)c1	WT yeast gro inh 64
CCOc1ccc(NC(=O)N(C2CCCCC2)C(C)c2ccncc2)cc1 (stereo not drawn)	none
COc1ccc(-n2cc(CNCCc3nc(C)cc(C)n3)c(-c3ccccc3Cl)n2)cc1	none
CCOc1ccc(OCC)c(S(=O)(=O)n2cc(C)nc2CC)c1	L major viab 99 (no result: Insulin prom inh)
COc1cc(OC)c(/C=N/NC(=O)COc2cccc3cccnc23)c(OC)c1	none (no result: WT yeast gro inh, L major viab, Insulin prom inh, Autophagy HCS)
COc1ccc(C(=O)Nn2cnnc2)cc1OC	Ins promoter up 4.4 (no result: WT yeast gro inh, L major viab, Insulin prom inh, Autophagy HCS)
CCOC(=O)C1CCN(Cc2cnc(Oc3ccc(C(C)(C)C)cc3)s2)CC1	L major viab 91
COc1ccc(C2(O)CCN(CCCCOc3ccccc3)CC2)cc1	L major viab 95.3 (no result: Insulin prom inh)
CC(C)C(=O)N1CCC(c2nc(-c3ccc(S(=O)(=O)N4CCN(C)CC4)cc3)no2)CC1	none
Cc1occc(=O)c1OC(=O)Nc1ccc(Cl)c(Cl)c1	WT yeast gro inh 80
COc1ccc(OC)c(-n2c(-c3ccc(O)cc3O)n[nH]c2=S)c1	none (no result: WT yeast gro inh, L major viab, Insulin prom inh, Autophagy HCS)
CCOC(=O)c1sc(NC(=O)Nc2ccccc2)cc1C	L major viab 92
CCOC(=O)C1=C(CC)Nc2ccccc2N=C1NC(=O)c1ccc(S(=O)(=O)N2CCCC2)cc1	none (no result: Insulin prom inh)
Cc1ccc(NS(=O)(=O)c2cc(C(=O)O)ccc2Cl)cc1	none (no result: Insulin prom inh)
CN1CCN(C(=O)C2(NC(=O)Nc3ccccc3Cl)CCCCC2)CC1	none (no result: Ins promoter up)
O=C(/C=C/c1ccccc1Cl)NC(=S)Nc1ccccc1C(=O)NC1CCCCC1	L major viab 98 (no result: Insulin prom inh)
CCOC(=O)C1(Cc2cccc(F)c2)CCN(C(=O)COC)CC1	none (no result: WT yeast gro inh, L major viab, Insulin prom inh, Autophagy HCS)
C=CCn1c(-c2ccccc2)nc2nc3ccccc3nc21	none
CCCCCCNCc1ccc(Br)cc1	L major viab 86 (no result: Insulin prom inh)
COc1ccc(NC(=S)NCc2cccn2C)cc1	none (no result: Insulin prom inh)
CCCN(CCC)CCCNC(=S)Nc1ccc2nc3n(c(=O)c2c1)CCCCC3	L major viab 60.8
COCCCN1CN=C(Nc2nc3ccccc3o2)NC1	none (no result: Insulin prom inh)
O=C(CN1C(=O)/C(=C/c2ccccc2F)Sc2ccccc21)N1CCN(c2ccccn2)CC1	none
O=[N+]([O-])c1cncc([N+](=O)[O-])c1Nc1ccccc1Cl	L major viab 80 (no result: Insulin prom inh)
O=C(CNS(=O)(=O)/C=C/c1ccccc1)OC1CCOC1=O (stereo not drawn)	none (no result: Insulin prom inh)
COc1ccc(NC(=O)C(C)Oc2ccc(/C(C)=N\O)cc2)cc1 (stereo not drawn)	none
Cc1ccc(-c2cccc(CN3CCN(C4CCN(C(C)C)CC4)C(CCO)C3)c2)o1 (stereo not drawn)	L major viab 52 (no result: Insulin prom inh)
CN(Cc1ccc(F)cc1)Cc1nc(-c2cnccn2)no1	none (no result: Insulin prom inh)
COc1ccc(-c2cc(C(=O)NCc3cn(C)nc3C)c3ccccc3n2)cc1OC	none
CCn1c(CCC(=O)Nc2nc3c(s2)CCCC3)nc2cc(S(=O)(=O)N(C)C)ccc21	none (no result: Ins promoter up)
CCCCOC(=O)Nc1nnc(Cc2ccc(Cl)cc2)s1	none (no result: Insulin prom inh)
COc1cc(C(=O)N2CCC(n3c(C)nc4cc(F)ccc43)CC2)cc(OC)c1OC	none
CCOC(=O)C1CCN(Cc2cn(C)nc2-c2ccc(Oc3ccccc3)cc2)CC1	L major viab 79 (no result: Insulin prom inh)
COc1ccc(NS(=O)(=O)c2cc(NC(=O)CNC(=O)c3ccc(C)s3)ccc2Cl)cc1	L major viab 84.1
NNc1nc2c(-c3ccc(Cl)cc3)nnn2c2ccccc12	L major viab 86, Autophagy HCS active (no result: Insulin prom inh)
CC(C)(C)C(=O)Nc1nnc(SCC(=O)NCc2cccs2)s1	none
OCC1(Cc2ccccc2)CCN(CCCC2CCCC2)CC1	L major viab 95.5 (no result: Insulin prom inh)
NS(=O)(=O)c1ccc(O)c(NC(=O)c2ccc([N+](=O)[O-])o2)c1	none (no result: WT yeast gro inh, L major viab, Insulin prom inh, Autophagy HCS)
CCCCSc1nc(C)nc2c1c(=O)n(C)c(=O)n2C	none (no result: Ins promoter up, Insulin prom inh)
COc1ccc(-c2nncnn2)cc1	L major viab 97.1 (no result: Ins promoter up)
CCCCn1nnnc1NCc1cccnc1	none
COc1ccc(N(C(=O)c2ccco2)S(=O)(=O)c2cc(Cl)c(Cl)cc2Cl)cc1	WT yeast gro inh 58.7
CCOC(=O)c1nccnc1C(=O)Nc1ccc(C(F)(F)F)cc1	none (no result: Insulin prom inh)
Cc1ccc(/C=N/Nc2ccc3c(C(F)(F)F)cc(C(F)(F)F)nc3n2)cc1	Insulin prom inh 71
CNc1nc(N/N=C/c2cc3c(cc2[N+](=O)[O-])OCO3)nc(Nc2ccccc2)n1	L major viab 65
COc1cc(/C=N/NC(=O)c2ccc(CSc3nc4ccccc4[nH]3)cc2)ccc1O	none (no result: Insulin prom inh)
CCN(CCNC(=O)C1CCN(S(=O)(=O)c2c(C)noc2C)CC1)c1ccccc1	L major viab 98 (no result: Insulin prom inh)
O=C(Cc1c[nH]c2ccccc12)NC1(C(=O)NC2CCCC2)CCCCC1	none
CC(CCc1ccccc1)NC(=O)CN1CCN(c2ccc(O)cc2)CC1 (stereo not drawn)	L major viab 64
N#Cc1cc(Oc2ccccc2)c(-n2nnc3ccccc32)cc1C#N	none (no result: Ins promoter up)
Fc1ccc(-n2cc(CNCCc3ccccn3)c(-c3ccccc3Cl)n2)cc1	none (no result: Insulin prom inh)
CCC1=Nc2cc(C(=O)NCc3ccco3)ccc2Sc2ccc(Cl)cc21	L major viab 68.3
Cc1ccccc1NC(=S)N(CCCN1CCOCC1)Cc1cccnc1	none (no result: Insulin prom inh)
CC1CCc2c(C(=O)Oc3cccc(-n4cnnn4)c3)csc2C1 (stereo not drawn)	WT yeast gro inh 61 (no result: Insulin prom inh)
Cc1ccc(NC(=O)CN2C(=O)CNC2=O)cc1	none (no result: WT yeast gro inh, L major viab, Insulin prom inh, Autophagy HCS)
Cc1cc(NCCO)nc(-n2nc(C)cc2C)n1	Insulin prom inh 79
